# Assay results published in publication PMC11062922 (Nature Chemical Biology, 2023).
# Like-named read-outs stand apart in the source and are kept apart here.
# Assays:
# LATS1 = conditions: read-out: apparent Kd, n = 1
# MAP2K2 = conditions: read-out: apparent Kd, n = 1
# [1] = compound concentrations:100 nM and 1000 nM (sheet 'Lestaurtinib' of Supplementary Table 1),run:Lestaurtinib_02624_R1,Plate:MR020
# [2] = compound concentrations:100 nM and 1000 nM (sheet 'Lestaurtinib' of Supplementary Table 1),run:Lestaurtinib_02624_R2,Plate:MR020
# [3] = compound concentrations:100 nM and 1000 nM (sheet 'Lestaurtinib' of Supplementary Table 1),run:Lestaurtinib_02624_R3,Plate:MR020
# [4] = compound concentrations:100 nM and 1000 nM (sheet 'Lestaurtinib' of Supplementary Table 1),run:Lestaurtinib_02724_R1,Plate:MR021
# [5] = compound concentrations:100 nM and 1000 nM (sheet 'Lestaurtinib' of Supplementary Table 1),run:Lestaurtinib_02752_R1,Plate:MR025
# [6] = compound concentrations:100 nM and 1000 nM (sheet 'Lestaurtinib' of Supplementary Table 1),run:Lestaurtinib_02752_R2,Plate:MR025
substance,measurement,setting,value
Lestaurtinib,potency estimated from few doses,LATS1; [1],25.8 nM
same,potency estimated from few doses,LATS1; [2],40.9 nM
same,potency estimated from few doses,LATS1; [3],38.9 nM
same,potency estimated from few doses,LATS1; [4],13.4 nM
same,potency estimated from few doses,"LATS1; compound concentrations:100 nM and 1000 nM (sheet 'Lestaurtinib' of Supplementary Table 1),run:Lestaurtinib_02724_R3,Plate:MR021",13.2 nM
same,potency estimated from few doses,"LATS1; compound concentrations:100 nM and 1000 nM (sheet 'Lestaurtinib' of Supplementary Table 1),run:Lestaurtinib_02741_R2,Plate:MR023",27 nM
same,potency estimated from few doses,"LATS1; compound concentrations:100 nM and 1000 nM (sheet 'Lestaurtinib' of Supplementary Table 1),run:Lestaurtinib_02748_R1,Plate:MR024",36.2 nM
same,potency estimated from few doses,"LATS1; compound concentrations:100 nM and 1000 nM (sheet 'Lestaurtinib' of Supplementary Table 1),run:Lestaurtinib_02748_R3,Plate:MR024",56.4 nM
same,potency estimated from few doses,LATS1; [5],27.3 nM
same,potency estimated from few doses,LATS1; [6],32.9 nM
same,potency estimated from few doses,"LATS1; compound concentrations:100 nM and 1000 nM (sheet 'Lestaurtinib' of Supplementary Table 1),run:Lestaurtinib_02752_R3,Plate:MR025",52.3 nM
same,potency estimated from few doses,"LATS1; compound concentrations:100 nM and 1000 nM (sheet 'Lestaurtinib' of Supplementary Table 1),run:Lestaurtinib_02765_R1,Plate:MR026",40.4 nM
same,potency estimated from few doses,"LATS1; compound concentrations:100 nM and 1000 nM (sheet 'Lestaurtinib' of Supplementary Table 1),run:Lestaurtinib_02765_R2,Plate:MR026",48.6 nM
same,potency estimated from few doses,"LATS1; compound concentrations:100 nM and 1000 nM (sheet 'Lestaurtinib' of Supplementary Table 1),run:Lestaurtinib_02765_R3,Plate:MR026",66.7 nM
same,potency estimated from few doses,"LATS1; compound concentrations:100 nM and 1000 nM (sheet 'Lestaurtinib' of Supplementary Table 1),run:Lestaurtinib_02768_R1,Plate:MR028",31.7 nM
same,potency estimated from few doses,"LATS1; compound concentrations:100 nM and 1000 nM (sheet 'Lestaurtinib' of Supplementary Table 1),run:Lestaurtinib_02795_R1,Plate:MR022",15.1 nM
same,potency estimated from few doses,"LATS1; compound concentrations:100 nM and 1000 nM (sheet 'Lestaurtinib' of Supplementary Table 1),run:Lestaurtinib_02795_R3,Plate:MR022",46.9 nM
same,potency estimated from few doses,"LATS1; compound concentrations:100 nM and 1000 nM (sheet 'Lestaurtinib' of Supplementary Table 1),run:Lestaurtinib_02802_R1,Plate:MR029",38.6 nM
same,potency estimated from few doses,"LATS1; compound concentrations:100 nM and 1000 nM (sheet 'Lestaurtinib' of Supplementary Table 1),run:Lestaurtinib_02802_R2,Plate:MR029",26 nM
same,potency estimated from few doses,"LATS1; compound concentrations:100 nM and 1000 nM (sheet 'Lestaurtinib' of Supplementary Table 1),run:Lestaurtinib_02896_R1,Plate:MR030",15.1 nM
same,potency estimated from few doses,"LATS1; compound concentrations:100 nM and 1000 nM (sheet 'Lestaurtinib' of Supplementary Table 1),run:Lestaurtinib_02896_R2,Plate:MR030",27.9 nM
same,potency estimated from few doses,"LATS1; compound concentrations:100 nM and 1000 nM (sheet 'Lestaurtinib' of Supplementary Table 1),run:Lestaurtinib_03172_R1,Plate:MR031",40.9 nM
same,potency estimated from few doses,"LATS1; compound concentrations:100 nM and 1000 nM (sheet 'Lestaurtinib' of Supplementary Table 1),run:Lestaurtinib_03172_R2,Plate:MR031",32.7 nM
same,potency estimated from few doses,"LATS1; compound concentrations:100 nM and 1000 nM (sheet 'Lestaurtinib' of Supplementary Table 1),run:Lestaurtinib_03172_R3,Plate:MR031",30.1 nM
same,potency estimated from few doses,"LATS1; compound concentrations:100 nM and 1000 nM (sheet 'Lestaurtinib' of Supplementary Table 1),run:Lestaurtinib_03252_R1,Plate:MR032",41.1 nM
same,potency estimated from few doses,"LATS1; compound concentrations:100 nM and 1000 nM (sheet 'Lestaurtinib' of Supplementary Table 1),run:Lestaurtinib_03260_R2,Plate:MR033",66 nM
same,potency estimated from few doses,"LATS1; compound concentrations:100 nM and 1000 nM (sheet 'Lestaurtinib' of Supplementary Table 1),run:Lestaurtinib_03260_R3,Plate:MR033",57.8 nM
same,potency estimated from few doses,"MAP2K2; compound concentrations:100 nM and 1000 nM (sheet 'Lestaurtinib' of Supplementary Table 1),run:Lestaurtinib_02339_R1,Plate:MR001",1930 nM
same,potency estimated from few doses,"MAP2K2; compound concentrations:100 nM and 1000 nM (sheet 'Lestaurtinib' of Supplementary Table 1),run:Lestaurtinib_02339_R2,Plate:MR001",822 nM
same,potency estimated from few doses,"MAP2K2; compound concentrations:100 nM and 1000 nM (sheet 'Lestaurtinib' of Supplementary Table 1),run:Lestaurtinib_02339_R3,Plate:MR001",836 nM
same,potency estimated from few doses,"MAP2K2; compound concentrations:100 nM and 1000 nM (sheet 'Lestaurtinib' of Supplementary Table 1),run:Lestaurtinib_02364_R1,Plate:MR002",1210 nM
same,potency estimated from few doses,"MAP2K2; compound concentrations:100 nM and 1000 nM (sheet 'Lestaurtinib' of Supplementary Table 1),run:Lestaurtinib_02364_R2,Plate:MR002",1670 nM
same,potency estimated from few doses,"MAP2K2; compound concentrations:100 nM and 1000 nM (sheet 'Lestaurtinib' of Supplementary Table 1),run:Lestaurtinib_02367_R1,Plate:MR003",557 nM
same,potency estimated from few doses,"MAP2K2; compound concentrations:100 nM and 1000 nM (sheet 'Lestaurtinib' of Supplementary Table 1),run:Lestaurtinib_02367_R2,Plate:MR003",665 nM
same,potency estimated from few doses,"MAP2K2; compound concentrations:100 nM and 1000 nM (sheet 'Lestaurtinib' of Supplementary Table 1),run:Lestaurtinib_02367_R3,Plate:MR003",2220 nM
same,potency estimated from few doses,"MAP2K2; compound concentrations:100 nM and 1000 nM (sheet 'Lestaurtinib' of Supplementary Table 1),run:Lestaurtinib_02407_R1,Plate:MR005",96.3 nM
same,potency estimated from few doses,"MAP2K2; compound concentrations:100 nM and 1000 nM (sheet 'Lestaurtinib' of Supplementary Table 1),run:Lestaurtinib_02407_R2,Plate:MR005",143 nM
same,potency estimated from few doses,"MAP2K2; compound concentrations:100 nM and 1000 nM (sheet 'Lestaurtinib' of Supplementary Table 1),run:Lestaurtinib_02407_R3,Plate:MR005",794 nM
same,potency estimated from few doses,"MAP2K2; compound concentrations:100 nM and 1000 nM (sheet 'Lestaurtinib' of Supplementary Table 1),run:Lestaurtinib_02422_R3,Plate:MR006",1800 nM
same,potency estimated from few doses,"MAP2K2; compound concentrations:100 nM and 1000 nM (sheet 'Lestaurtinib' of Supplementary Table 1),run:Lestaurtinib_02437_R1,Plate:MR007",159 nM
same,potency estimated from few doses,"MAP2K2; compound concentrations:100 nM and 1000 nM (sheet 'Lestaurtinib' of Supplementary Table 1),run:Lestaurtinib_02437_R2,Plate:MR007",1370 nM
same,potency estimated from few doses,"MAP2K2; compound concentrations:100 nM and 1000 nM (sheet 'Lestaurtinib' of Supplementary Table 1),run:Lestaurtinib_02437_R3,Plate:MR007",98.9 nM
same,potency estimated from few doses,"MAP2K2; compound concentrations:100 nM and 1000 nM (sheet 'Lestaurtinib' of Supplementary Table 1),run:Lestaurtinib_02438_R1,Plate:MR008",1800 nM
same,potency estimated from few doses,"MAP2K2; compound concentrations:100 nM and 1000 nM (sheet 'Lestaurtinib' of Supplementary Table 1),run:Lestaurtinib_02438_R2,Plate:MR008",876 nM
same,potency estimated from few doses,"MAP2K2; compound concentrations:100 nM and 1000 nM (sheet 'Lestaurtinib' of Supplementary Table 1),run:Lestaurtinib_02438_R3,Plate:MR008",745 nM
same,potency estimated from few doses,"MAP2K2; compound concentrations:100 nM and 1000 nM (sheet 'Lestaurtinib' of Supplementary Table 1),run:Lestaurtinib_02443_R2,Plate:MR009",782 nM
same,potency estimated from few doses,"MAP2K2; compound concentrations:100 nM and 1000 nM (sheet 'Lestaurtinib' of Supplementary Table 1),run:Lestaurtinib_02443_R3,Plate:MR009",924 nM
same,potency estimated from few doses,"MAP2K2; compound concentrations:100 nM and 1000 nM (sheet 'Lestaurtinib' of Supplementary Table 1),run:Lestaurtinib_02473_R1,Plate:MR010",838 nM
same,potency estimated from few doses,"MAP2K2; compound concentrations:100 nM and 1000 nM (sheet 'Lestaurtinib' of Supplementary Table 1),run:Lestaurtinib_02482_R1,Plate:MR011",1400 nM
same,potency estimated from few doses,"MAP2K2; compound concentrations:100 nM and 1000 nM (sheet 'Lestaurtinib' of Supplementary Table 1),run:Lestaurtinib_02482_R2,Plate:MR011",1360 nM
same,potency estimated from few doses,"MAP2K2; compound concentrations:100 nM and 1000 nM (sheet 'Lestaurtinib' of Supplementary Table 1),run:Lestaurtinib_02482_R3,Plate:MR011",1300 nM
same,potency estimated from few doses,"MAP2K2; compound concentrations:100 nM and 1000 nM (sheet 'Lestaurtinib' of Supplementary Table 1),run:Lestaurtinib_02487_R3,Plate:MR012",1300 nM
same,potency estimated from few doses,"MAP2K2; compound concentrations:100 nM and 1000 nM (sheet 'Lestaurtinib' of Supplementary Table 1),run:Lestaurtinib_02496_R3,Plate:MR013",1430 nM
same,potency estimated from few doses,"MAP2K2; compound concentrations:100 nM and 1000 nM (sheet 'Lestaurtinib' of Supplementary Table 1),run:Lestaurtinib_02566_R2,Plate:MR014",1240 nM
same,potency estimated from few doses,"MAP2K2; compound concentrations:100 nM and 1000 nM (sheet 'Lestaurtinib' of Supplementary Table 1),run:Lestaurtinib_02566_R3,Plate:MR014",835 nM
same,potency estimated from few doses,"MAP2K2; compound concentrations:100 nM and 1000 nM (sheet 'Lestaurtinib' of Supplementary Table 1),run:Lestaurtinib_02572_R1,Plate:MR015",1370 nM
same,potency estimated from few doses,"MAP2K2; compound concentrations:100 nM and 1000 nM (sheet 'Lestaurtinib' of Supplementary Table 1),run:Lestaurtinib_02577_R1,Plate:MR016",1370 nM
same,potency estimated from few doses,"MAP2K2; compound concentrations:100 nM and 1000 nM (sheet 'Lestaurtinib' of Supplementary Table 1),run:Lestaurtinib_02577_R2,Plate:MR016",883 nM
same,potency estimated from few doses,"MAP2K2; compound concentrations:100 nM and 1000 nM (sheet 'Lestaurtinib' of Supplementary Table 1),run:Lestaurtinib_02577_R3,Plate:MR016",852 nM
same,potency estimated from few doses,"MAP2K2; compound concentrations:100 nM and 1000 nM (sheet 'Lestaurtinib' of Supplementary Table 1),run:Lestaurtinib_02584_R3,Plate:MR017",1580 nM
same,potency estimated from few doses,"MAP2K2; compound concentrations:100 nM and 1000 nM (sheet 'Lestaurtinib' of Supplementary Table 1),run:Lestaurtinib_02601_R1,Plate:MR018",728 nM
same,potency estimated from few doses,"MAP2K2; compound concentrations:100 nM and 1000 nM (sheet 'Lestaurtinib' of Supplementary Table 1),run:Lestaurtinib_02606_R1,Plate:MR019",691 nM
same,potency estimated from few doses,"MAP2K2; compound concentrations:100 nM and 1000 nM (sheet 'Lestaurtinib' of Supplementary Table 1),run:Lestaurtinib_02606_R3,Plate:MR019",1150 nM
same,potency estimated from few doses,MAP2K2; [1],976 nM
same,potency estimated from few doses,MAP2K2; [2],1760 nM
same,potency estimated from few doses,MAP2K2; [3],1490 nM
same,potency estimated from few doses,MAP2K2; [4],1320 nM
same,potency estimated from few doses,"MAP2K2; compound concentrations:100 nM and 1000 nM (sheet 'Lestaurtinib' of Supplementary Table 1),run:Lestaurtinib_02724_R2,Plate:MR021",1510 nM
same,potency estimated from few doses,"MAP2K2; compound concentrations:100 nM and 1000 nM (sheet 'Lestaurtinib' of Supplementary Table 1),run:Lestaurtinib_02741_R3,Plate:MR023",875 nM
same,potency estimated from few doses,"MAP2K2; compound concentrations:100 nM and 1000 nM (sheet 'Lestaurtinib' of Supplementary Table 1),run:Lestaurtinib_02748_R2,Plate:MR024",1490 nM
same,potency estimated from few doses,MAP2K2; [5],842 nM
same,potency estimated from few doses,MAP2K2; [6],925 nM
